Among all 68,000 compounds or so, about 2,700 (4%) showed an effect of 50% or more. The sample as a whole holds a higher share of strong results than the screen did.

In this experiment the test system is Plasmodium berghei. Kind of experiment: Screen against P. berghei liver stage (PbLuc), transformed with Luciferase, at 2uM. Type of experiment: functional, HepG2. Conditions: tested at 2 uM.
In the case of `Cc1cc(C(=O)N2CCc3c(ncn3CCc3ccccc3)C2)on1`, the INHIBITION is given as 50.59%. The same measure for `CC(C)N1CCC2(CCCN(C(=O)c3cncn3C)C2)CC1`: 51.36%.

`CC(CC(=O)NCCNS(C)(=O)=O)C1CCCCC1` (configuration not stated): the INHIBITION is -13.76%.

On to `O=C(NCCN1CCOCC1)C1=NOC2(CCN(Cc3nccs3)C2)C1` (configuration not stated), for which the INHIBITION came out at 50.9%. The value for `CC(=O)N1CCN(C(=O)C[C@@H]2C[C@@H](C(C)C)[C@H](CC#N)C=C2C)CC1` was 46.32%. For the compound `OC1(CNCCc2csc(-c3ccncc3)n2)CCCNC1` (configuration not stated), the INHIBITION is recorded as 10.72%.

Turning to `Cc1noc([C@H]2C[C@H]3OCC[C@H]3N(Cc3ccc(F)cc3)C2)n1`, the INHIBITION amounted to 20.41%. On to `O=C(NCC1CC1)C1CN(C(=O)Nc2ccccc2)CC12CCOCC2` (configuration not stated), for which the INHIBITION is given as -48.3%. The same measure for `CN(Cc1ncc(C(C)(C)C)o1)C1CCCN(c2cccnn2)C1` (configuration not stated): 51.21%; for `CCN1C[C@H]2[C@@H](C1)N(C(=O)Cc1ccsc1)CC[C@H]2OC`: 48.52%; for `CCCNC(=O)CCNC(=O)c1ccccc1N1CCOCC1`: -21.71%. The value for `O=C(Nc1ccccc1)N1CC(C(=O)N2CCCC2)C2(CCOCC2)C1` (configuration not stated) was 51.72%; that for `Cn1[nH]c(C2CCC2)c(-c2ccc3c(c2)OCO3)c1=N` was 14.06%; that for `Cc1c(F)cccc1S(=O)(=O)NC(C)(C)CN` was 36.53%.

For `COCc1ncc(CN2CCC3(CCC(=O)N(CC(C)O)C3)CC2)cn1` (configuration not stated), the INHIBITION is listed as -40.15%. The value for `Cc1cc(S(=O)(=O)N2CCC(N3CCC(O)C3)CC2)c(Cl)cc1Cl` (configuration not stated) was 55.73%.

For the compound `O=C(C1CCOCC1)N1C[C@@H]2[C@@H](C1)OCC(=O)N2Cc1ccncc1`, the INHIBITION was -25.8%.

Consider `c1ccc(CN2C[C@H]3CC[C@@H](C2)N(Cc2nnc(C4CC4)o2)C3)cc1`, for which the INHIBITION is given as -14.49%. The same measure for `Cc1cccc(CN2C[C@@H]3CN(C(=O)[C@H]4CCCO4)C[C@@H]3C2=O)c1`: 19.64%; for `CC(Cc1c(F)cccc1F)NC(=O)CSCC(N)=O` (configuration not stated): 14.19%. The same measure for `CCCS(=O)(=O)N1CCC2(CC1)CC(N1CCCC1)c1ccccc12` (configuration not stated): -21.74%; for `O=C(Nc1nc2c(s1)CN(S(=O)(=O)C1CC1)CC2)Nc1ccccc1F`: 47.9%. The value for `CC1Oc2c(cccc2C(=O)N2CCN(CC(C)(C)O)CC2)NC1=O` (configuration not stated) was -34.12%; that for `CN(Cc1ccco1)[C@@H]1CN(Cc2ccncc2)C[C@@H]2CCCO[C@@H]21` was 60.93%; that for `CN(Cc1ccco1)C[C@H]1OC[C@@H]2CCN(Cc3ccccn3)C[C@@H]21` was -1.63%. On to `CC(C)CN1CCOC[C@H](Oc2ccc(S(C)(=O)=O)cc2)C1`, for which the INHIBITION is reported as -36.65%. The value for `CC(C)NC(=O)[C@H]1C[C@H]2OCC[C@H]2N(Cc2ccc3ccccc3n2)C1` was 55.8%. Turning to `Cc1c(CNCCCOc2cccnc2)c2ccccc2n1CC(N)=O`, the INHIBITION is listed as 43.87%.

As to `CC(=O)N1CCC2(CC1)COC(COCc1ccccn1)C2` (configuration not stated), the INHIBITION was found to be 53.55%. With `CCc1noc(C)c1C(=O)N1C[C@H](NS(C)(=O)=O)[C@@H](C2CC2)C1`, the INHIBITION is given as 5.47%. The same measure for `CN1CCCC1CCn1ccnc1-c1nc(-c2ccccc2)no1` (configuration not stated): 17.37%. As for `c1ccc(OCC2CC2)c(CNC2CCc3ncnn3C2)c1` (configuration not stated), the INHIBITION was 54.2%. Consider `CC(Cn1cccn1)NC(=O)NCc1cccnc1` (configuration not stated), for which the INHIBITION is 61.3%. For the compound `CCOCC1CN(C(=O)Cc2ccsc2)Cc2ccnn2C1` (configuration not stated), the INHIBITION is 21.77%. With `COC(=O)c1ccc(CN(C)C(=O)c2cnsn2)cc1`, the INHIBITION is reported as -18.04%.

With `Cc1ccc(-c2cc(CN3CCc4cnc(C)nc4C3)on2)cc1`, the INHIBITION is -34.82%. The value for `Cc1cc(C(=O)N2CCCC2c2c(C)nn(C)c2C)no1` (configuration not stated) was 43%; that for `NC(=O)CN1C(=O)CO[C@H]2CN(Cc3ccc(Cl)cc3)C[C@H]21` was 58.4%; that for `CC(C)C(=O)N1CCC(CNc2nc(C(C)C)nc3c2cnn3C)CC1` was 19.12%.

Regarding `Cc1nn(CC(=O)O)c(C)c1NS(=O)(=O)c1cc2ccccc2s1`, the INHIBITION is reported as -38.97%. For `Cc1nc(CNC(=O)Nc2ccc(N(C)C)nc2)sc1C`, the INHIBITION is listed as 74.34%. Take `Cc1cccc(CN2C[C@@H]3COC[C@]3(CNC(=O)C3CCC3)C2)c1`: the INHIBITION was 55.92%. The value for `CCn1cnnc1CCNC(=O)c1ccc(Br)cc1F` was -13.8%; that for `Cn1cnc(S(=O)(=O)NCC2(O)CCOc3ccccc32)c1` (configuration not stated) was 45.19%; that for `CCCOc1ccccc1CN[C@@H]1CCC[C@H]1Cc1cc(C)no1` was 3.28%. As for `CCN(Cc1noc(C2CCC2)n1)C(=O)c1cnc2ccccc2c1`, the INHIBITION is reported as 19.53%. As to `COCCNC(=O)CN(C)C(C)c1nc(C)no1` (configuration not stated), the INHIBITION was determined as -4.01%. The same measure for `CN(Cc1ccccn1)C(=O)[C@]12COC[C@H]1CN(Cc1cnn(C)c1)C2`: 0.3%. As to `CN(Cc1ccc(-n2cccn2)cc1)c1nc(N)nc2c1CCNCC2`, the INHIBITION is 18.01%. With `CCc1nc2ccccc2c(=O)n1CC1(O)CCN(C(=O)C2CC2)CC1`, the INHIBITION was 29.89%.

Consider `O=C(CCC1CCCO1)NCc1ccc(Br)cc1F` (configuration not stated), for which the INHIBITION stood at 1.52%.

With `Cc1c(C(C)NC2CCN(C(C)C)CC2)cnn1-c1ccc(F)cc1F` (configuration not stated), the INHIBITION came out at 14.82%. On to `COCCN1C(=O)[C@@H]2CC[C@H]1CN(c1nccc(C)n1)C2`, for which the INHIBITION is -1.56%. As for `COC(=O)CCC(=O)NC(C)Cc1ccccc1Br` (configuration not stated), the INHIBITION is reported as 2.7%. The value for `CC(=O)Nc1ccc(S(=O)(=O)N2CCOC(Cn3ccnc3)C2)cc1` (configuration not stated) was 1.92%; that for `C=C(C)C(=O)N1CCC(C(=O)c2cc(C)cnc2N)CC1` was 6.57%. The value for `O=C(c1n[nH]c(=O)c2ccccc12)N1CCC(O)(CN2CCOCC2)C1` (configuration not stated) was -28.4%; that for `CN(C)C(=O)CCCNC(=O)C(c1cccc(F)c1)N(C)C` (configuration not stated) was -4.92%; that for `Cc1nccn1-c1ccc(C(C)NCc2cccn2C)cc1` (configuration not stated) was -28.15%. The value for `CC(C)NC(=O)[C@@H]1C[C@@H]2CCN(Cc3ccoc3)C[C@H]2O1` was 0%; that for `Cc1oncc1C(=O)N1CC[C@H]2C[C@H](c3ccncn3)O[C@@H]2C1` was 52.34%; that for `CCCc1nc(CN2CCOC(Cn3cncn3)C2)no1` (configuration not stated) was 37.52%. As to `C=c1ccoc1=C1NN=C(CNCCn2cc(C)cn2)O1`, the INHIBITION is reported as 32.63%. The same measure for `COC(C)C(=O)NS(=O)(=O)c1ccc(F)c(C(F)(F)F)c1` (configuration not stated): 35.7%; for `CC(=O)N1CCC(CCNC(C)c2cc(F)cc(F)c2)CC1` (configuration not stated): 14.63%; for `O=C(c1ccco1)N1CCCC2(CCN(c3nncs3)C2)C1` (configuration not stated): -56.25%.

On to `CC(C)CC(NC(=O)c1ccn(C)c(=O)c1)c1cccs1` (configuration not stated), for which the INHIBITION is recorded as 9.29%. As to `CCOc1cccc2c1OCC(C(=O)NS(=O)(=O)c1ccc(Cl)cc1)=C2`, the INHIBITION was 30.91%.

As for `Cc1csc(CNC(=O)NCC(O)c2ccc(F)cc2F)n1` (configuration not stated), the INHIBITION is given as -41.67%. Regarding `Cc1nc(-c2c(-c3ccccc3)ncn2CCCN2CCOCC2)c[nH]1`, the INHIBITION worked out at 64.9%. The value for `O=C(O)c1cc(-c2cc[nH]n2)cc(S(=O)(=O)N2CCCCCC2)c1` was 23.17%; that for `CN(C)C(=O)N1CC[C@@H](O)[C@@H]1Cc1ccccc1` was 48.52%. As to `COCC1Cn2nnc(-c3cnn(C)c3)c2CN1Cc1ccco1` (configuration not stated), the INHIBITION was 14.97%.

Turning to `CCN1CC2(CC1=O)CN(Cc1ccccn1)CCN(C(C)=O)C2` (configuration not stated), the INHIBITION was 28.2%. The value for `CC(C)CCOCCNC(=O)Nc1ccc(F)c(C(N)=O)c1` was -24.7%; that for `O=C(NCc1cccnc1)c1nc2c(s1)CCCN2C(=O)C1CC1` was 26.76%; that for `CNC(=O)CN1CCOCC2(C1)CN(C(=O)C(C)C)CCO2` (configuration not stated) was -6.94%.

Regarding `Cc1cc(N2CCCC2(C)c2nc(C)cc(C(=O)N(C)C)n2)ncn1` (configuration not stated), the INHIBITION is reported as -27.61%. On to `CN(C)C(=O)CCCS(=O)(=O)Cc1cc(Cl)c2c(c1)OCO2`, for which the INHIBITION was 27.5%. The value for `Cc1ccc(-c2nc(CN3CCn4c(nnc4C4CC4)C3)cs2)o1` was -110.74%. With `COc1ccc(SC(C)C(=O)N2CCC(NC(=O)C3CC3)CC2)cc1` (configuration not stated), the INHIBITION was 61.74%. The same measure for `Cn1cc(CN2CCC[C@]3(C[C@H](Oc4ncccc4F)CO3)C2)cn1`: 20.01%; for `Cc1ccc(CN2CCC(n3cc(CN4CCC(O)CC4)nn3)CC2)s1`: 35.7%. The same measure for `CCOCC1CN(C(=O)c2cnoc2C)Cc2cn(C)nc21` (configuration not stated): -10.98%; for `CCCN(C)S(=O)(=O)NC(=O)c1ccc(CC)o1`: 13.28%; for `CN1CCS(=O)(=O)[C@@H]2CCN(C(=O)c3ccccc3)CC[C@@H]21`: 71.83%. In the case of `CCn1cc(S(=O)(=O)N2CCC(C3CCCCN(C)C3=O)CC2)c(C)n1` (configuration not stated), the INHIBITION is reported as -12.21%. The value for `CCc1cc(C)c(C(=O)N2CCCC2CC(=O)c2cnn(C)c2)o1` (configuration not stated) was 9.3%.

In the case of `CS(=O)(=O)CCCN(CCc1cccc(F)c1)C1CC1`, the INHIBITION was determined as 7.36%. `O=C1C(Sc2nnnn2C2CC2)CCN1c1ccccc1F` (configuration not stated): the INHIBITION is 21.82%.

Consider `CC(C)NC1CCc2[nH]c(=O)ccc2C1` (configuration not stated), for which the INHIBITION is recorded as -13.79%. The value for `CN(C)C(=O)N1CC[C@@H](O)[C@@H]1Cc1cnn(C)c1` was 12.88%; that for `CCc1nn(C)c2[nH]nc(NC(=O)c3cccnc3NC(C)C)c12` was 54.87%; that for `Cc1nc(NCc2nonc2C)cc(C(C)Cn2nc(C)c(C)c2C)n1` (configuration not stated) was 84.94%. The same measure for `CN(C)C(C(=O)N1CCCC1)c1ccccc1F` (configuration not stated): -12.23%. Turning to `O=C(c1ccc(O)nc1)N1CCN(C(=O)c2ccc(F)c(F)c2)CC1`, the INHIBITION was -18.09%.

Consider `Cn1c(CNc2c(F)cccc2-n2cccn2)cc(=O)n(C)c1=O`, for which the INHIBITION is given as 32.14%.

Turning to `CNC(=O)CC1CCN(C(=O)NCc2coc3ccccc23)CC1`, the INHIBITION was found to be 53.81%. The same measure for `O=C(NCCS(=O)(=O)N1CCN(c2ncccn2)CC1)c1ccccc1`: 30.62%; for `Cc1ncsc1CCN(C)Cc1ccc(CO)o1`: 36.28%. The value for `CC(C)(C#N)CCCS(=O)(=O)c1nccn1-c1cccc(F)c1` was 19.33%; that for `COc1cccc(C(=O)Nc2ccc(OCCC(N)=O)cc2)c1OC` was -20.19%.

The values above are taken from ChEMBL document CHEMBL4513216, “Probing the Open Global Health Chemical Diversity Library for Multistage-Active Starting Points for Next-Generation Antimalarials” (ACS Infect Dis, 2020).
